Test results taken from ChEMBL document CHEMBL1157539, “Thousands of chemical starting points for antimalarial lead identification” (Nature, 2010).

Tests used:
Assay type in all cases: functional
[1] = system: Plasmodium falciparum; experiment: GSK_TCMDC: Inhibition of Plasmodium falciparum 3D7 in whole red blood cells, using parasite LDH activity as an index of growth. Test compounds present at 2uM
[2] = system: Plasmodium falciparum; experiment: GSK_TCMDC: Inhibition of Plasmodium falciparum Dd2 in whole red blood cells, using parasite LDH activity as an index of growth. Test compounds present at 2uM
[3] = system: HepG2; experiment: GSK_TCMDC: Percent inhibition of human HepG2 cell line. Test compounds present at 10uM.

With Cl.Oc1cc(-c2nc(C3(CNCc4ccc(Cl)cc4)CCCCC3)[nH]c2-c2ccncc2)ccc1Cl the Inhibition [1] was 100%, the Inhibition [2] was 99% and the Inhibition [3] was 35%.

O=C(NCCCCN1CCC(c2ccc3c(c2OCc2ccncc2)CCCC3)CC1)c1ccc(NC(=O)c2ccc(Cl)cc2)cc1 was tested, and the Inhibition [1] was 100%, the Inhibition [2] was 99% and the Inhibition [3] was 62%.

Work on CN(C)c1ccc(/C=C2\S/C(=N\c3ccccc3)N(c3ccccc3)C2=O)cc1[N+](=O)[O-] yielded an Inhibition [1] of 96%, an Inhibition [2] of 82% and an Inhibition [3] of 9%.

O=c1nc2[nH]c3ccccc3n2c(=O)[nH]1 showed an Inhibition [1] of 95%, an Inhibition [2] of 0% and an Inhibition [3] of 21%.

With CCN(CC)CCOc1ccc(C(O)(C#CC(O)(c2ccc(C)cc2)c2ccc(OCCN(CC)CC)cc2)c2ccc(C)cc2)cc1 (centres undefined) the Inhibition [1] was 97%, the Inhibition [2] was 98% and the Inhibition [3] was 94%.

Compound CN1CCN(Cc2ccc(OCc3cccc(COc4ccc(CN5CCN(C)CC5)cc4I)c3)c(I)c2)CC1.Cl has an Inhibition [1] of 92%, an Inhibition [2] of 69% and an Inhibition [3] of 93%.

With CCCCCCCN1CCC(NC(=O)Nc2ccnc3ccc(OC)cc23)C(CO)C1.O=C(O)C(=O)O (centres undefined) the Inhibition [1] was 94%, the Inhibition [2] was 69% and the Inhibition [3] was 23%.

O=C(c1ccc(-c2ccc(-c3nc4cc(C(F)(F)F)ccc4[nH]3)s2)cc1)N1CCCCC1CN1CCC(O)C1 (centres undefined) was tested, and the Inhibition [1] was 92%, the Inhibition [2] was 80% and the Inhibition [3] was 90%.

In the case of O=c1cc(NCCCNCc2[nH]c3cc(Cl)cc(Cl)c3c2Cn2cccn2)[nH]c2ccccc12, the Inhibition [1] is reported as 86%, the Inhibition [2] is reported as 2% and the Inhibition [3] is reported as 5%.

With COc1cccc(C(=O)Nc2ccc(Nc3nc(C)cc(N(C)C)n3)cc2)c1 the Inhibition [1] was 92%, the Inhibition [2] was 33% and the Inhibition [3] was 1%.

Work on COc1cccc2[nH]c(NCCCNCc3cc(Br)cc(Br)c3)nc12 yielded an Inhibition [1] of 88%, an Inhibition [2] of 2% and an Inhibition [3] of 5%.

For CC1CN(Cc2ccc(-c3ccc(-c4nc5ccccc5[nH]4)cc3)cc2)CC(C)O1.O=C(O)C(F)(F)F (centres undefined), the Inhibition [1] was 98%, the Inhibition [2] was 96% and the Inhibition [3] was 48%.

For Cc1cccc2nc(-c3ccc(-c4ccc(CNCC5CCCO5)cc4)cc3)[nH]c12.O=C(O)C(F)(F)F (centres undefined), the Inhibition [1] was 100%, the Inhibition [2] was 81% and the Inhibition [3] was 36%.

Work on O=C(C=Cc1ccc(Cl)c(Cl)c1)NCCCCCN1CCC(CCNC(=O)c2ccc3c(c2)OCO3)CC1 yielded an Inhibition [1] of 99%, an Inhibition [2] of 2% and an Inhibition [3] of 35%.

N#Cc1cccc(NC(=O)Nc2cccc(OC3CCN(Cc4ccccc4)CC3)c2)c1.O=C(O)C(F)(F)F gave an Inhibition [1] of 100%, an Inhibition [2] of 48% and an Inhibition [3] of 5%.

In the case of CCCN(CCCN(CCCN(CCC)C(C)C)c1cc(C)nc(Nc2ccc(Cl)cc2)n1)C(C)C.O=C(O)C(=O)O, the Inhibition [1] is reported as 100%, the Inhibition [2] is reported as 99% and the Inhibition [3] is reported as 39%.

O=S(=O)(Nc1cccc(CCN2CCC(N3CCCCC3)CC2)c1)c1ccc(Cl)cc1 was tested, and the Inhibition [1] was 94%, the Inhibition [2] was 23% and the Inhibition [3] was 18%.

O=C(C=Cc1ccc(Cl)c(Cl)c1)NCCCCCN1CCC(c2n[nH]c3ccccc23)CC1 was tested, and the Inhibition [1] was 99%, the Inhibition [2] was 29% and the Inhibition [3] was 32%.

Compound O=C(CC1NC(=O)c2ccccc21)Nc1ccc(-c2cccc(-c3nc4cc(C(F)(F)F)ccc4[nH]3)c2)cc1 (centres undefined) has an Inhibition [1] of 95%, an Inhibition [2] of 36% and an Inhibition [3] of 69%.

With CC(C)(C)c1ccc(CN2CCC(NC(=O)c3ccc(-c4cccc(Cl)c4)s3)CC2)cc1.O=C(O)C(F)(F)F the Inhibition [1] was 99%, the Inhibition [2] was 47% and the Inhibition [3] was 36%.

For CCCCSc1c(CNCCCCCCNCc2ccc3ccccc3c2SCCCC)ccc2ccccc12.CS(=O)(=O)O, the Inhibition [1] was 93%, the Inhibition [2] was 62% and the Inhibition [3] was 99%.

Cc1nn(CC(C)C)c2sc(C(=O)Nc3nc(-c4ccccn4)cs3)cc12 was tested, and the Inhibition [1] was 96%, the Inhibition [2] was 67% and the Inhibition [3] was 29%.

With CCCCCCCCCN1CC[C@@H](CCCc2ccnc3ccc(O)cc23)[C@@H](CC)C1.O=C(O)C(=O)O the Inhibition [1] was 83%, the Inhibition [2] was 59% and the Inhibition [3] was 58%.

CNC(=O)c1cnc(Nc2ccc(N3CCOCC3)cc2)nc1Nc1cccc(OC)c1.O=C(O)C(F)(F)F was tested, and the Inhibition [1] was 96%, the Inhibition [2] was 41% and the Inhibition [3] was 2%.

In the case of COc1c(C2CCN(CCCCNC(=O)c3cc(-c4ccc(Cl)cc4)sc3C)CC2)ccc2c1CCCC2, the Inhibition [1] is reported as 100%, the Inhibition [2] is reported as 65% and the Inhibition [3] is reported as 61%.

Cc1cccc(N2C(N)=NC(N)=NC2(C)C)c1C.Cl showed an Inhibition [1] of 90%, an Inhibition [2] of 0% and an Inhibition [3] of 0%.

With CCN(CCCN1CCCCC1)c1nc(C)cc(Nc2ccc(Cl)cc2)n1 the Inhibition [1] was 98%, the Inhibition [2] was 92% and the Inhibition [3] was 30%.

CC(O)C1CCCCN1C(=O)c1ccc(-c2ccc(-c3nc4ccccc4[nH]3)s2)cc1 (centres undefined) gave an Inhibition [1] of 100%, an Inhibition [2] of 98% and an Inhibition [3] of 33%.

Compound O=C(/C=C/c1ccc(Cl)c(Cl)c1)NCCCCCN1CCC(NC(=O)Nc2cccc(Cl)c2F)CC1 has an Inhibition [1] of 100%, an Inhibition [2] of 30% and an Inhibition [3] of 75%.

Work on CCN(CCCN1CCCCC1)c1cc(C)nc(Nc2ccc(C)cc2)n1.O=C(O)C(F)(F)F yielded an Inhibition [1] of 100%, an Inhibition [2] of 10% and an Inhibition [3] of 17%.

With O=C(Nc1ccc(Cl)cc1)Nc1cccc(-c2cccc(-c3nc4cc(C(F)(F)F)ccc4[nH]3)c2)c1 the Inhibition [1] was 99%, the Inhibition [2] was 97% and the Inhibition [3] was 87%.

With Cc1cc(N[C@@H](Cc2ccccc2)C(=O)Nc2ccccc2)nc(NCCc2cccs2)n1.O=C(O)C(F)(F)F the Inhibition [1] was 100%, the Inhibition [2] was 72% and the Inhibition [3] was 0%.

Compound CCN(CC)CCN(Cc1ccc(-c2ccc(C(F)(F)F)cc2)cc1)C(=O)Cn1cc(CCCc2cccc(F)c2F)c(=O)c2ccccc21.O=C(O)C(O)C(O)C(=O)O has an Inhibition [1] of 89%, an Inhibition [2] of 20% and an Inhibition [3] of 13%.

Compound Cl.O=C1CSc2ccc(CNC3CCN(CCc4c(Cl)cnc5ccc(Cl)cc45)CC3)nc2N1 has an Inhibition [1] of 100%, an Inhibition [2] of 92% and an Inhibition [3] of 25%.

For COc1ccccc1NC(=O)Nc1ccc(-c2cccc(-c3nc4ccccc4[nH]3)c2)cc1, the Inhibition [1] was 100%, the Inhibition [2] was 25% and the Inhibition [3] was 42%.

CN1CCC(NCc2ccc(-c3ccc(S(=O)(=O)NC4CCC4)s3)cc2)CC1.O=C(O)C(F)(F)F gave an Inhibition [1] of 92%, an Inhibition [2] of 31% and an Inhibition [3] of 31%.

Work on Cc1cnc(NCCc2ccc(F)cc2)nc1N[C@@H](CC(C)C)C(=O)Nc1ccccc1.O=C(O)C(F)(F)F yielded an Inhibition [1] of 87%, an Inhibition [2] of 29% and an Inhibition [3] of 19%.

CCC(=O)Nc1nnc(Cc2ccc(OC)c(OC)c2)s1 showed an Inhibition [1] of 93%, an Inhibition [2] of 1% and an Inhibition [3] of 0%.

In the case of CCOCCCn1c(=N)c(C(=O)NCc2ccc(F)cc2)cc2c(=O)n3cccc(C)c3nc21, the Inhibition [1] is reported as 100%, the Inhibition [2] is reported as 40% and the Inhibition [3] is reported as 21%.

Compound CCc1ccc(O)c(-c2cc(C(=O)Nc3ccc(OC)c(Cl)c3)[nH]n2)c1 has an Inhibition [1] of 93%, an Inhibition [2] of 97% and an Inhibition [3] of 15%.

With O=C(NC1CCCCC1)N(Cc1ccccc1-c1ccc(CNCCc2ccccc2)cc1)C1CCN(Cc2ccccc2)CC1.O=C(O)C(F)(F)F the Inhibition [1] was 90%, the Inhibition [2] was 92% and the Inhibition [3] was 96%.

Compound O=C(/C=C/c1cccc(Cl)c1)NCCCCCN1CCC(c2c[nH]c3ccccc23)CC1 has an Inhibition [1] of 89%, an Inhibition [2] of 17% and an Inhibition [3] of 46%.

For c1ccc2[nH]c(-c3ccc(-c4ccc(CN5CCC(N6CCCCC6)CC5)cc4)s3)nc2c1, the Inhibition [1] was 99%, the Inhibition [2] was 100% and the Inhibition [3] was 26%.

CCc1c(CCNCCCCCCNCCc2ccccc2)ccc(OC)c1OC.Cl gave an Inhibition [1] of 100%, an Inhibition [2] of 3% and an Inhibition [3] of 33%.

In the case of Cc1cnc(N2CCN(CCCN3CCCC3)CC2)nc1Oc1ccc(-n2ccnc2)cc1.O=C(O)C(F)(F)F, the Inhibition [1] is reported as 99%, the Inhibition [2] is reported as 82% and the Inhibition [3] is reported as 12%.

CN1CCN(Cc2cccc(-c3ccc4c(Nc5ccc(Oc6ccccc6)cc5)ccnc4c3)c2)CC1 gave an Inhibition [1] of 100%, an Inhibition [2] of 100% and an Inhibition [3] of 41%.

In the case of Cc1cc(C2CCN(CCCCNC(=O)c3ccc(NC(=O)c4ccc(Cl)cc4)cc3)CC2)c(C)cc1OCc1nccn1C.Cl, the Inhibition [1] is reported as 100%, the Inhibition [2] is reported as 98% and the Inhibition [3] is reported as 18%.

Work on COc1ccc(OC)c(-c2cccc(-c3cccc(NC(=O)c4ccc([N+](=O)[O-])o4)c3)n2)c1 yielded an Inhibition [1] of 98%, an Inhibition [2] of 97% and an Inhibition [3] of 75%.

Work on CC(C)CCNC(=O)C1Cc2c([nH]c3cc(Cl)ccc23)C2(CCN(CCc3ccccc3)CC2)N1 (centres undefined) yielded an Inhibition [1] of 100%, an Inhibition [2] of 55% and an Inhibition [3] of 17%.

For CCc1c(C)nc(-n2nc(C)cc2NC(=O)C(CC)c2ccccc2)[nH]c1=O (centres undefined), the Inhibition [1] was 97%, the Inhibition [2] was 93% and the Inhibition [3] was 41%.

CCNC(=O)N1CCc2ccc(Oc3nc(NCc4ccccc4OC)ncc3C)cc2CC1.O=C(O)C(F)(F)F gave an Inhibition [1] of 83%, an Inhibition [2] of 76% and an Inhibition [3] of 0%.

O=C(O)C(F)(F)F.c1cc(CNCCN2CCNCC2)cc(-c2ccc(-c3nc4ccccc4[nH]3)cc2)c1 showed an Inhibition [1] of 98%, an Inhibition [2] of 11% and an Inhibition [3] of 3%.

CCc1cn2c3c(cc(C(=O)N[C@@H](Cc4cc(F)cc(F)c4)[C@H](O)CNC4CCCCC4)cc13)N(C)S(=O)(=O)CC2.O=CO showed an Inhibition [1] of 100%, an Inhibition [2] of 99% and an Inhibition [3] of 9%.

With O=C(Nc1cccc(-c2nn3ncccc3c2-c2ccnc(Nc3cccc(-c4cnco4)c3)n2)c1)c1c(F)cccc1F the Inhibition [1] was 97%, the Inhibition [2] was 98% and the Inhibition [3] was 96%.

Work on Nc1nc(N)c2cc(CNc3ccc(Cl)c(Cl)c3)ccc2n1 yielded an Inhibition [1] of 93%, an Inhibition [2] of 55% and an Inhibition [3] of 62%.

Work on COc1ccc(N2C(N)=NC(N)=NC2(C)C)cc1OC.Cl yielded an Inhibition [1] of 95%, an Inhibition [2] of 0% and an Inhibition [3] of 13%.

With O=C(O)C(F)(F)F.O=C1CCCN1CCCNCc1ccc(-c2ccc(-c3nc4cc(C(F)(F)F)ccc4[nH]3)cc2)cc1 the Inhibition [1] was 100%, the Inhibition [2] was 98% and the Inhibition [3] was 10%.

COc1cc2nc(NCCCO)nc(Nc3ccc(Oc4ccccc4)cc3)c2cc1OC showed an Inhibition [1] of 100%, an Inhibition [2] of 100% and an Inhibition [3] of 24%.
